Molecules are shown by their SMILES. In all, about 2,100 compounds went through this assay and about 760 (36%) were called active.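 The calls were made as follows: active = thallium-flux fluorescence traces judged by eye to show enhanced or reduced glutamate response, manual score 1 or -1, so both directions (some results past the limit were not filed as active); inactive = the rest, including fluorescent or raised-baseline compounds.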 Not all results are given here.

The assay in a line: thallium influx changes without GIRK channels – cell-based, HEK-293 rmGlu8, no GIRK, thallium flux, counter-screen for GIRK activator project, confirmation (AID 623868).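 Also: extra codes mark interference with 3 for fluorescent and 4 for baseline rise.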 The note with it: thallium flux fluorescence, at 10 µM, actives lie on both sides, codes: 1 enhancer, -1 blocker, 0 none, thallium stimulus containing EC20 glutamate.
For `Cc1ccc(C)c(NC(=S)NNC(=O)c2cc3c(s2)CCC(C)C3)c1` (stereo unspecified), the manual score is 1 (active). The value for `CCOC(=O)N1CCC(n2c(=S)[nH]c3ccccc3c2=O)CC1` was 1 (active); that for `Cc1ccc(NC(=O)CSc2nccn2C)cc1S(=O)(=O)N1CCOCC1` was 0 (inactive). The value for `O=C(CCc1ccccc1)NNC(=S)NC(=O)c1ccc(Cl)cc1` was 1 (active); that for `Cc1ccccc1-c1nc(CN2CCC(C(=O)NCc3ccco3)CC2)c(C)o1` was 0 (inactive). The value for `Cc1ccc(C)c(NC(=S)NNC(=O)c2csc3c2CCC(C)C3)c1` (stereo unspecified) was 1 (active); that for `COC(=O)c1c(NC(=S)NC(=O)c2ccco2)sc2c1CCCC2` was 0 (inactive); that for `N#CC1=C(N)Oc2n[nH]c(-c3cccs3)c2C1c1ccco1` (stereo unspecified) was 3 (inactive). `CC1=C(C(=O)Nc2cccnc2)C(c2ccc3c(c2)OCO3)C2=C(CCCC2=O)N1` (stereo unspecified): the manual score was 0 (inactive). As to `C=CCCCCCCCCc1nc(=S)[nH][nH]1`, the manual score is 1 (active). The same measure for `O=c1c2cc(Cl)ccc2[nH]c(=S)n1Cc1ccco1`: 1 (active); for `COC(=O)COn1c(SC(C)C)nc2ccccc2c1=O`: 0 (inactive). The same measure for `Cc1ccccc1-c1nc(CN2CCC(C(=O)NCCCN3CC(C)CC(C)C3)CC2)c(C)o1` (stereo unspecified): 0 (inactive).

On to `Oc1cccc(NC(=S)Nc2ccc(SC(F)F)cc2)c1`, for which the manual score is 0 (inactive).

Take `Cc1cccc(C(=O)NC(=S)NNC(=O)c2ccc(Cl)cc2)c1`: the manual score was 1 (active). Consider `Cc1ccc2nsnc2c1S(=O)(=O)Nc1cccc2nsnc12`, for which the manual score was 1 (active). On to `Cc1ccccc1C(=O)NNC(=S)NC(=O)c1ccccc1`, for which the manual score was 1 (active). The value for `COCC(=O)/C=C1\Sc2ccccc2N1C` was 0 (inactive); that for `O=C(NC(=S)N1CCN(c2c(Cl)cccc2[N+](=O)[O-])CC1)c1cccs1` was 1 (active). For the compound `CC1CCN(CC(O)COC2CCC(C(C)(C)C)CC2)CC1` (stereo unspecified), the manual score was 0 (inactive). The same measure for `C1CCC2(CC1)OCC1(CO2)COC2(CCCCC2)OC1`: 0 (inactive). The same measure for `CC(C)(C)c1ccc(CN2C3=NCCCN3c3ccccc32)cc1`: 0 (inactive); for `CC(Nc1nc(N2CCCCC2)nc2ccccc12)c1ccccc1` (stereo unspecified): 0 (inactive); for `CCCc1cc(-c2n[nH]c(=S)n2CC(C)C)cs1`: 1 (active). The value for `C=CCNC(=O)NC(=S)c1ccccc1` was 1 (active).

As to `O=C(Nc1ccccc1C(=O)N/N=C/c1ccco1)c1ccccc1`, the manual score is 1 (active). Turning to `CCCOC(=S)NC(=O)c1sc2ccccc2c1Cl`, the manual score is 1 (active). With `CCOc1ccccc1-c1c2cc(O)c(=O)cc-2oc2cc(O)c(O)cc12`, the manual score was 0 (inactive).

`COc1ccccc1NC(=O)C(=O)NNC(=O)c1ccco1`: the manual score is 1 (active).

As to `CCCCn1c(CN(Cc2ccccc2)Cc2ccccc2)nc2c1c(=O)n(C)c(=O)n2C`, the manual score was 0 (inactive). For `Cc1cccc(/C=C/C(=O)c2cc(Br)ccc(=O)c2O)c1`, the manual score was 1 (active). The value for `Cc1ccc(-n2nnnc2-c2nc3ccccc3s2)cc1` was 0 (inactive). The same measure for `COc1ccc(C)cc1S(=O)(=O)Nc1cccc(Cl)c1Cl`: 0.5 (inactive). The same measure for `COCCNC(=O)CN1C(=O)CSc2ncccc21`: 0 (inactive); for `COc1ccc(OC)c(S(=O)(=O)N(C)CC(=O)N2CCN(c3ccccc3F)CC2)c1`: 0 (inactive); for `CCC1(C)CC(c2csc(N)n2)CCO1` (stereo unspecified): 0 (inactive). Consider `CCn1c(=S)[nH]c2cc(C(=O)OC)ccc2c1=O`, for which the manual score is 1 (active). As for `COC(=O)c1sccc1NC(=O)CSc1ccccc1NS(=O)(=O)c1ccc(Cl)cc1`, the manual score was 0.5 (inactive). As for `S=C1CCSc2ccc(Cl)cc2N1`, the manual score was 1 (active). The value for `CCCOc1cccc(C(=O)NC(=S)Nc2cccc(C(F)(F)F)c2)c1` was 1 (active); that for `CN(c1ccc(OCC(=O)OCC(=O)Nc2ccccc2F)cc1)S(=O)(=O)c1cccs1` was 0 (inactive). Take `CCOC(=O)C1=C(C)NC2=C(C(=O)CC(c3ccc(OC)c(OC)c3)C2)C1c1ccc(C)o1` (stereo unspecified): the manual score is 0 (inactive).

For `Cc1ccc(NC(=O)CN2c3cccc4cccc(c34)S2(=O)=O)cc1S(=O)(=O)N1CCOCC1`, the manual score is 0 (inactive). The value for `COC(=O)c1ccc(NC(=O)C23CC4CC(C2)CC(n2cncn2)(C4)C3)cc1` was 0 (inactive). Consider `O=C(Nc1nc2ccc(Cl)cc2s1)c1ccc(Br)o1`, for which the manual score was 0.5 (inactive). The value for `COc1ccc(OCCCN2CCCCCC2)cc1` was 0 (inactive); that for `C=CCNC(=S)Nc1sc2c(c1C(=O)OCC)CC(C)(CC)OC2` (stereo unspecified) was 1 (active). Take `CCn1c(SCc2ccc(Cl)cc2)nnc1-c1ccccc1`: the manual score was 0 (inactive). The same measure for `Cc1ccc(C2CC2c2n[nH]c(=S)n2-c2ccc(C)cc2)cc1` (stereo unspecified): 1 (active); for `Nc1nc2n(n1)C(c1cccs1)CC(c1ccc(F)cc1)N2` (stereo unspecified): 0 (inactive). The same measure for `C=CCN1CCN(C(c2ccc(Cl)cc2)c2nnnn2CCc2ccc(OC)c(OC)c2)CC1` (stereo unspecified): 0.5 (inactive); for `O=C(c1ccc(-c2ccccc2)cc1)N1CCN(c2ncccn2)CC1`: 0 (inactive); for `CC1=CC(=O)OC1Cc1ccncc1` (stereo unspecified): 0 (inactive).

As to `O=C(Cn1c(=O)[nH]c2ccsc2c1=O)NC1CCCCCC1`, the manual score is 0 (inactive). The same measure for `CC(C)N(C(=O)CSc1ncnc2sc(-c3ccccc3)cc12)C(C)C`: 1 (active); for `Cc1nn(-c2ccccc2)c(OC(=O)c2cccs2)c1S(=O)(=O)c1ccccc1`: 0 (inactive); for `NC(=O)c1noc(C(=O)N(CC(=O)NC2CCCC2)Cc2ccc3c(c2)OCO3)c1N`: 0 (inactive). For `Cn1c(=O)c2c(nc3sccn32)n(C)c1=O`, the manual score was 0 (inactive). The value for `COC(=O)C1=NN(C(=O)c2ccc(Cl)cc2)C(O)(c2ccccc2)C1` (stereo unspecified) was 1 (active); that for `CN(C)S(=O)(=O)c1cccc(NC(=O)COc2cccc(C#N)c2)c1` was 0 (inactive). The same measure for `CCOC(=O)C(C)Sc1nnc(-c2c[nH]c3ccccc23)n1C` (stereo unspecified): 0 (inactive); for `O=C(Oc1c(Cl)cc(Cl)c2cccnc12)c1cccc([N+](=O)[O-])c1`: 1 (active); for `O=C(NC(=S)Nc1ccccc1N1CCCC1)c1ccc(-c2cccc([N+](=O)[O-])c2)o1`: 0.5 (inactive). The same measure for `COc1ccc2nc(/N=C/c3c(C)[nH]n(-c4ccc(C)cc4)c3=O)sc2c1`: 1 (active); for `CC(=O)c1c(C(C)=O)c(C)n(-c2nc(-c3cccs3)c(C)s2)c1C`: 0 (inactive).

Turning to `CCCCOC(=O)c1ccc(NC(=S)NC(=O)c2c(Br)c(C)nn2C)cc1`, the manual score was 1 (active).

These data come from PubChem BioAssay AID623868 (Vanderbilt High Throughput Screening Facility, 2012).
